This is an account of results in PubChem BioAssay.

Active and inactive are the calls of the source. Unless noted, how the calls were made is not given here.

Experiment [1] is described as follows: resazurin metabolic signal in HepG2 cells – cell-based, resazurin fluorescence, 24 h, PK04 Diversity Set, profiling panel (AID 1172). As to conditions: HepG2 viability, higher = more signal. On the technique in general: Alamar Blue is a resazurin reagent that responds to reducing activity.
Experiment [2] in a line: budding yeast growth changes without added modifier – OD600, strain BY4716, 24 h, basal condition, primary screen (AID 1173). Conditions: S. cerevisiae BY4716 growth, OD600, 24 h; higher = more signal, called active from +8 up or from −8 down.
The nature of experiment [3]: viability profiling in MM1S myeloma cells – cell-based, resazurin fluorescence, basal, 24 h, PK04 Diversity Set, profiling panel (AID 1174).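 Further: MM1S multiple myeloma cell line.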 As to conditions: higher = more signal, called active from +8 up or from −8 down.
The target in experiment [4] is Dihydroorotate dehydrogenase (quinone), mitochondrial (Plasmodium falciparum (isolate 3D7)) (UniProt Q08210). In words: inhibition of P. falciparum DHODH – biochemical, C-terminal His tag, absorbance 600 nm, primary screen (AID 1175).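 Further: recombinant parasite enzyme with a five histidine tag at its C terminus.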 Conditions: PfDHODH enzyme, DCIP absorbance 600 nm; higher = more signal, called active from +8 up or from −8 down.
A short description of experiment [5]: inhibition of PAO1 biofilm formation – strain PAO1, LB-PBS medium, absorbance 600 nm, primary screen (AID 1176). As to conditions: P. aeruginosa PAO1 growth/biofilm, A600, 12 h; higher = more signal.
Experiment [6] can be described thus: growth modulation of vineyard yeast isolate – strain RM11-1a, OD600, basal, 24 h, primary screen (AID 1177).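 Further: cultures grown under basal conditions with no added stressor.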 Conditions: S. cerevisiae RM11-1a growth, OD600, 24 h; higher = more signal, called active from +8 up or from −8 down.
A short description of experiment [7]: growth of efflux-deficient E. coli DRC39 – strain DRC39, OD650, 24 h, E. coli filamentation inducers, primary screen (AID 1178).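 Further: growth measured as culture turbidity by optical density at 650 nm.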 Conditions: E. coli DRC39 acrAB, higher = more signal, called active from +8 up or from −8 down.
The nature of experiment [8]: growth of efflux-deficient E. coli DRC39 – strain DRC39, OD650, 48 h, E. coli filamentation inducers, primary screen (AID 1179).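 Further: screen aims at cell division blockers that make cells filament.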 As to conditions: E. coli DRC39 delta-acrAB growth, higher = more signal, called active from +8 up or from −8 down.
Experiment [9] in a line: viability profiling in RPMI8226 myeloma cells – cell-based, resazurin fluorescence, basal, 24 h, PK04 Diversity Set, profiling panel (AID 1180).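 Further: RPMI8826 multiple myeloma cell line at 5000 cells per well.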 Conditions: higher = more signal.
Experiment [10] concerns the target E3 ubiquitin-protein ligase XIAP (Homo sapiens) (UniProt P98170). The experiment is described as follows: small molecules binding XIAP protein – biophysical, small-molecule microarray, fluorescence 635 nm, primary screen (AID 1181).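 Further: score merges 667 nm emission and signal to noise over triplicate slides.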 As to conditions: higher = more signal.
The test system of experiment [11] is XIP peptide (Xip251-270) binding. In words: XIP fragment 251-270 binding compounds – biochemical, small-molecule microarray, fluorescence 635/667 nm, 0.1 µg/mL protein, primary screen (AID 1182). Conditions: fluorescent protein binding, 635 nm, higher = more signal, called active from +8 up or from −8 down.
The test system of the next experiment is XIP peptide (Xip251-270). The experiment is described as follows: compounds binding XIP fragment 251-270 – biochemical, small-molecule microarray, fluorescence 635/667 nm, 0.5 µg/mL protein, primary screen (AID 1183). Conditions: fluorescence 635 nm, higher = more signal.
A short description of experiment [12]: blood-stage malaria parasite viability loss – strain 3D7, DAPI fluorescence, 100 nL, primary screen (AID 1184).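 Further: parasites grown inside human red blood cells in medium with human serum.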 Conditions: P. falciparum 3D7 growth, 3 d, higher = more signal.
The target in experiment [13] is Homeobox protein Hox-A13 (Mus musculus) (UniProt Q62424). The experiment is described as follows: disruptors of Hoxa13 oligonucleotide interaction – biochemical, fluorescence polarization, labeled oligonucleotide, primary screen (AID 1185). As to conditions: Hoxa13:DNA binding, 15 min, higher = more signal, called active from +8 up or from −8 down. (In fluorescence polarisation assays a small probe gives low polarisation when free and higher when bound to something large.)

Experiment [14] is described as follows: blockers of DNA damage checkpoint Chk1 activation – imaging, HeLa, hydroxyurea, phospho-Chk1 antibody, percent positive cells, primary screen (AID 1186). As to conditions: hydroxyurea-induced phospho-Chk1 immunofluorescence imaging, higher = more signal.
Experiment [15] in a line: blockers of DNA damage checkpoint Chk1 activation – imaging, HeLa, hydroxyurea, phospho-Chk1 nuclear intensity, primary screen (AID 1187). Conditions: hydroxyurea-induced phospho-Chk1 immunofluorescence imaging, higher = more signal.

Sequence of Dihydroorotate dehydrogenase (quinone), mitochondrial (Plasmodium falciparum (isolate 3D7)) (Q08210 whole entry, looked up): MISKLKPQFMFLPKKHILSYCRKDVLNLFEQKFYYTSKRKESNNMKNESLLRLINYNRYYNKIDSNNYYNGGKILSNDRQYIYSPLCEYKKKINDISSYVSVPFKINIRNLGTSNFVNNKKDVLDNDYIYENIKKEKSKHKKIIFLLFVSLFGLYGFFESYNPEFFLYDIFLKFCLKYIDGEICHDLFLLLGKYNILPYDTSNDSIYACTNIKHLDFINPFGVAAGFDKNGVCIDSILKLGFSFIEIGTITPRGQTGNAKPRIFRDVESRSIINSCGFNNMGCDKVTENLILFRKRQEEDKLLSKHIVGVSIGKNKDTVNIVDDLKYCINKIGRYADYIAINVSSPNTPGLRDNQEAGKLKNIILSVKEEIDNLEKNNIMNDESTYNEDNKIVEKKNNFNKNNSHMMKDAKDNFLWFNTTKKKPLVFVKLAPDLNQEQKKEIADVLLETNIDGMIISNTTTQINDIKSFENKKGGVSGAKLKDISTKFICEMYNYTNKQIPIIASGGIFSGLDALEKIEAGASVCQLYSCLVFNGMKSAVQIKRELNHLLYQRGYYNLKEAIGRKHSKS
Sequence of E3 ubiquitin-protein ligase XIAP (Homo sapiens) (P98170 whole entry, looked up, the tested form may be a part): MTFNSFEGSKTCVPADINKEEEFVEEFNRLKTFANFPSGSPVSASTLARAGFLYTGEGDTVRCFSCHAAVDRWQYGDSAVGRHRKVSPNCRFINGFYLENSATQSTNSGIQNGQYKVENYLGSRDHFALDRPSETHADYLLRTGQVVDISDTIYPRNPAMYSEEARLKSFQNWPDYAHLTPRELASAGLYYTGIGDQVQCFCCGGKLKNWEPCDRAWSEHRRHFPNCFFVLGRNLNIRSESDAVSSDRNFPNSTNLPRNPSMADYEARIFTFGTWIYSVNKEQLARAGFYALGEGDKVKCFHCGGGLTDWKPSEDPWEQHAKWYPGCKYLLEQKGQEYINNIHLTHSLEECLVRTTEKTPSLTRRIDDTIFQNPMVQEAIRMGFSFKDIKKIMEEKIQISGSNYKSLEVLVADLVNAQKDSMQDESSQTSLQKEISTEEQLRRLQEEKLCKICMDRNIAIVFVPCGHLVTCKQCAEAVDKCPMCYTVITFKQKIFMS
Sequence of Homeobox protein Hox-A13 (Mus musculus) (Q62424 whole entry, looked up): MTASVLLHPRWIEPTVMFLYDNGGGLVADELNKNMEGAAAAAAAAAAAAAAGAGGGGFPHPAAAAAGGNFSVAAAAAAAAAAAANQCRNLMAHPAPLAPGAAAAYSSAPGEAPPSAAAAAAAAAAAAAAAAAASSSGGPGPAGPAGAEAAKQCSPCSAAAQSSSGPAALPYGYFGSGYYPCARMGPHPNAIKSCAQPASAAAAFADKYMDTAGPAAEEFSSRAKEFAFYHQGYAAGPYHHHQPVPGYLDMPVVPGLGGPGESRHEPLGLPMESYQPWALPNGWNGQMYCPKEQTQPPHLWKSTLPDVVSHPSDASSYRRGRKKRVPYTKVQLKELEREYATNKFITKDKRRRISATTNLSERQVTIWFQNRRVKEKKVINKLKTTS

As to `NC(=O)N1C(=O)C2C(C1=O)C1C=C(CCCO)C2C(C2CC2)N1Cc1cc2c(cc1Br)OCO2` (stereo not given), the z-score in experiment [1] was -0.437; in experiment [2] it was -1.85 (inactive); in experiment [3] it was -0.264 (inactive); in experiment [5] it was -0.778 (inactive); in [6], -0.492 (inactive); in [7], -0.298 (inactive). Also, the z-score in experiment [8] is -0.562 (inactive); in [9], -0.46; in [12], 1.74; in experiment [13] it was -7.26 (inactive); in [14], 0.207 (inactive); in [15], 0.727 (inactive). Besides, the composite z-score in experiment [4] is -0.659 (inactive); in experiment [10], 0.0479; in experiment [11], -0.0845 (inactive); in the experiment on XIP peptide (Xip251-270), -0.102.

Turning to `C=CC[C@]1(C(=O)NCc2ccccc2)N=C(c2ccc(OCCCO)cc2)O[C@H]1c1ccccc1CN=[N+]=[N-]`, the z-score in experiment [1] was 0.238; in [2], -0.0802 (inactive); in experiment [3] it was -0.871 (inactive); in experiment [5], 1.06 (inactive); in [6], 0.149 (inactive); in experiment [7] it was -0.0443 (inactive). Moreover, the z-score is -1.25 (inactive) in experiment [8]; -0.328 in [9]; -2.53 in experiment [12]; 0.343 (inactive) in experiment [13]; -0.158 (inactive) in experiment [14]; -0.402 (inactive) in experiment [15]. The composite z-score in experiment [4] is 0.548 (inactive); in [10], -0.0322; in experiment [11], -0.274 (inactive); with XIP peptide (Xip251-270), 0.338.

As to `C#CCN(C/C=C/c1ccccc1)[C@H](CO)c1ccccc1`, the z-score in [1] is -0.832; in experiment [2], -16.9 (active); in experiment [3] it was -1.19 (inactive); in [5], -0.128 (inactive); in experiment [6] it was -1.31 (inactive); in experiment [7] it was -0.338 (inactive). Moreover, the z-score in [8] was -1.7 (inactive); in [9] it was -1.45; in experiment [12] it was -0.213; in [13], -6.53 (inactive); in experiment [14], -0.209 (inactive); in experiment [15], -0.753 (inactive). The composite z-score in [4] was 0.716 (inactive); in experiment [10], -0.167; in experiment [11] it was -0.333 (inactive); in the experiment with XIP peptide (Xip251-270), -0.384.

In the case of `COCCOC(=O)N1C(=O)[C@@]2(c3ccccc31)[C@H](C(N)=O)[C@H]1C(=O)O[C@H](c3ccccc3)[C@H](c3ccccc3)N1[C@@H]2c1ccc(O)cc1`, the z-score in [1] was -0.755; in [2], -0.494 (inactive); in experiment [3], -0.593 (inactive); in experiment [5] it was 0.806 (inactive); in experiment [6] it was 0.275 (inactive); in experiment [7], 0.396 (inactive). Also, the z-score in [8] was 0.787 (inactive); in experiment [9], -1.01; in [12] it was 0.373; in [13], -4.73 (inactive); in experiment [14], -0.0504 (inactive); in [15], -0.194 (inactive). The composite z-score in experiment [4] was -0.294 (inactive); in [10], 0.175; in [11], -0.114 (inactive); in the experiment with XIP peptide (Xip251-270), 0.726.

For the molecule `COc1ccc([Si](C)(C)[C@H]2[C@H](CCO)O[C@@]3(C(=O)N(Cc4ccccc4)c4ccc(N5CCCCC5=O)cc43)[C@@H]2C)cc1`, the z-score in experiment [1] was -1.91; in experiment [2], 0.234 (inactive); in experiment [3], -2.66 (inactive); in experiment [5] it was 1.51 (inactive); in [6], 3.14 (inactive); in experiment [7] it was 0.663 (inactive). The z-score in experiment [8] is 0.45 (inactive); in experiment [9] it was -3.46; in experiment [12], -1.67; in experiment [13], -5.2 (inactive); in experiment [14], -1.39 (inactive); in [15] it was -0.713 (inactive). The composite z-score is -2.81 (inactive) in experiment [4], -0.0025 in experiment [10], 0.391 (inactive) in experiment [11] and 0.686 in the experiment on XIP peptide (Xip251-270).

Consider `CO[C@H]1O[C@H](CO)[C@@H](OC(=O)Nc2cccc(F)c2)[C@H](OC(=O)Nc2ccccc2)[C@H]1OC(=O)Nc1ccccc1`, for which the z-score was -2.71 in [1]; 0.311 (inactive) in [2]; -4.75 (inactive) in [3]; -0.261 (inactive) in experiment [5]; 1.77 (inactive) in experiment [6]; 1.11 (inactive) in experiment [7]. Further, the z-score was 0.194 (inactive) in [8]; -4.5 in experiment [9]; -2.38 in [12]; -5.97 (inactive) in experiment [13]; -0.357 (inactive) in experiment [14]; 0.161 (inactive) in experiment [15]. Moreover, the composite z-score is -0.599 (inactive) in experiment [4], 0.072 in [10], 0.879 (inactive) in experiment [11] and 0.882 with XIP peptide (Xip251-270).

With `O=c1cccc(-c2ccccc2Cl)o1`, the z-score in [1] was -0.611; in experiment [2], -2.25 (inactive); in experiment [3], -0.111 (inactive); in [5], -0.0043 (inactive); in experiment [6], -0.234 (inactive); in experiment [7] it was -0.366 (inactive). The z-score in experiment [8] is -0.608 (inactive); in experiment [9], -0.698; in experiment [12], 0.382; in experiment [13], -0.226 (inactive); in [14], 0.266 (inactive); in experiment [15] it was -0.26 (inactive). The composite z-score in [4] is -0.316 (inactive); in experiment [10] it was -0.0999; in experiment [11], -0.143 (inactive); in the experiment on XIP peptide (Xip251-270), -0.231.

In the case of `C=C(C)[C@@H]1CC=C(C(O)C2C=CC3C(=O)NC(=O)C3N2Nc2ccc(Cl)cc2Cl)CC1` (stereo not given in full), the z-score in experiment [1] was -3.18; in experiment [2], -5.07 (inactive); in experiment [3], -2.94 (inactive); in experiment [5] it was 0.875 (inactive); in experiment [6] it was 1.11 (inactive); in experiment [7], -0.761 (inactive). For the same molecule, the z-score was -1.29 (inactive) in experiment [8]; -2.54 in experiment [9]; -0.52 in experiment [12]; -5.46 (inactive) in experiment [13]; 0.463 (inactive) in [14]; 0.154 (inactive) in experiment [15]. For the same molecule, the composite z-score in experiment [4] is 0.512 (inactive); in experiment [10], -0.0655; in experiment [11], -0.245 (inactive); in the experiment with XIP peptide (Xip251-270), 0.468.

In the case of `[N-]=[N+]=Nc1ccccc1[C@H]1OC(c2ccc(OCCCO)cc2)=N[C@@]1(Cc1ccccc1)C(=O)N1CCOCC1`, the z-score was -1.28 in [1]; -1.33 (inactive) in [2]; -2.81 (inactive) in experiment [3]; 0.948 (inactive) in [5]; 0.711 (inactive) in [6]; 0.226 (inactive) in experiment [7]. The z-score was -0.927 (inactive) in experiment [8]; -4.56 in experiment [9]; -2.19 in experiment [12]; -3.84 (inactive) in experiment [13]; -0.0747 (inactive) in experiment [14]; 0.0969 (inactive) in experiment [15]. For the same molecule, the composite z-score in [4] is 0.396 (inactive); in experiment [10] it was -0.0917; in [11], 2.73 (inactive); in the experiment on XIP peptide (Xip251-270), 0.816.

On to `O=C1O[C@@H](c2ccccc2)[C@@H](c2ccccc2)N2[C@@H](c3ccccc3OCCO)[C@]3(C(=O)Nc4ccccc43)[C@@H](C(=O)O)[C@H]12`, for which the z-score in experiment [1] was -0.0985; in experiment [2] it was -2.46 (inactive); in experiment [3], 0.19 (inactive); in experiment [5], 0.986 (inactive); in experiment [6], 0.324 (inactive); in experiment [7] it was -0.582 (inactive). Also, the z-score was -0.76 (inactive) in [8]; 0.125 in experiment [9]; -0.6 in experiment [12]; -6.35 (inactive) in experiment [13]; 0.405 (inactive) in experiment [14]; 0.5 (inactive) in experiment [15]. For the same molecule, the composite z-score was -0.487 (inactive) in experiment [4], 0.0755 in [10], 1.14 (inactive) in [11] and 0.457 in the experiment with XIP peptide (Xip251-270).
